Out of some 53,000 compounds screened, about 900 (1.7%) showed an effect of 50% or more. Shown is part of a subset that was picked to be rich in strong results.
The molecules below were run on Mycobacterium tuberculosis (assay: Cornell - Phenotypic assay to identify agents that inhibit growth of Mycobacterium tuberculosis). Details: 10 mM as filed; unlikely as a test dose.
Type: functional
Parameters: scale not given: direction of the effect not stated beside the values

Compound	Percent Effect
COCC[C@]1(O)CCN(Cc2nc(C)cs2)C[C@H]1C	-15.54%
O=S(=O)(N1CCCCC1)N1CCC(Oc2cnccn2)CC1	20.22%
C=C/C=c1\c(=C/C)oc2c(NCc3ccccc3)nc(CC)nc12	44.26%
O=S(=O)(Cc1ccccc1Cl)N1CCC2(CC1)OCCS2	47.83%
COCCO[C@H]1CCN(C(=O)c2cccnc2)[C@H]1Cc1cnn(C)c1.O=C(O)C(F)(F)F	12.42%
CS(=O)(=O)N1CCN(c2ccnc(N3CCCC3)n2)CC1	7.415%
CN1[C@@H](C(=O)NCC2CC2)C[C@@H]2CN(Cc3ccco3)C[C@@H]21	11.69%
Cc1cc2nc(C(C)C)cc(N3CCC(O)CC3)n2n1	7.748%
CCOC(=O)NCCC(O)c1ccoc1 (stereo unspecified)	23.86%
COCCNC(=O)Cn1c(-c2ccco2)cc2cccnc21	49.86%
Cn1cc(S(=O)(=O)NCC(C)(O)c2ccsc2)cn1 (stereo unspecified)	-58.46%
CC(C)(C)c1n[nH]cc1CNCC1CCN(C2CC2)C1.Cl (stereo unspecified)	94.59%
COc1ccc2c(c1)C1(CCN(Cc3nccs3)CC1)N(C)CC2.O=C(O)C(F)(F)F.O=C(O)C(F)(F)F	-9.444%
COc1nsc2nc(C3CCCN3c3ncccn3)ccc12 (stereo unspecified)	56.9%
COc1ccc(S(=O)(=O)N2CCCC3(CCCN3S(C)(=O)=O)C2)cc1 (stereo unspecified)	103.2%
CC(C)c1cc2c(s1)NC(c1ccccn1)NC2=O (stereo unspecified)	-1.811%
Cc1ccccc1CN1C[C@@H](C(=O)N2CCCCO2)C[C@H]2OCC[C@H]21.O=C(O)C(F)(F)F	19.61%
CCN(CC)C(=O)Nc1ccc(N2CCSCC2)cc1C	107.3%
Cc1cc(C)n(CC2CN(CCC(=O)NC3CCCCC3)CCO2)n1 (stereo unspecified)	-4.136%
CCC/N=c1/c(NC(=O)NCCCOC)c(O)oc2ccccc12	-33.59%
O=C(c1cc2cccc(F)c2[nH]1)N1C[C@@H](O)[C@H](N2CCCC2)C1	36.56%
COc1ccc(C2CC(=O)Nc3nc(N4CCOCC4)sc32)c(OC)c1 (stereo unspecified)	45.08%
CCC1(O)CCCN(c2nc(-c3ccccn3)nc3c2c(C)nn3C)C1 (stereo unspecified)	23.24%
COc1ccccc1CCN1CCCC(CN(C)Cc2ccc(C)o2)C1 (stereo unspecified)	14.72%
CCOC(=O)c1n[nH]cc1-c1cncn1CC(C)n1nc(C)cc1C (stereo unspecified)	-15.99%
Cc1nc(-c2cccc(N3CCC(NC4CCOCC4)CC3)c2)cs1	35.61%

Compound	Percent Effect
Cc1cnn(CC2CCCN2C(=O)CCc2nc3ccccc3[nH]2)c1 (stereo unspecified)	16.22%
Cc1cccc(-c2noc(CN3CC(n4cc(C)cn4)C3)n2)c1	51.38%
COc1cccc(-c2cc(C(=O)N3N=C(C)CC3(O)C(F)(F)F)[nH]n2)c1 (stereo unspecified)	58.69%
NC(=O)N1CCc2ncc(CNC(=O)CC3CC3)n2CC1	-19.97%
CCN(CC1CCCO1)C(=O)Nc1cccc(N2CCOCC2)c1 (stereo unspecified)	5.45%
NC(=O)C1CCN(C(=O)NC2CCc3cc(F)ccc32)CC1 (stereo unspecified)	-2.777%
O=C(NCc1ccco1)[C@H]1C[C@@H]2CCN(c3ncccn3)C[C@H]2O1.O=C(O)C(F)(F)F	33.78%
O=C(NCCC1=CCCCC1)c1cc(-c2ccc(O)cc2)n[nH]1	22.09%
COc1ccc(NC(=O)c2nc(C)sc2C(C)C)cn1	41.95%
Fc1ccccc1CC1CCN(Cc2cscn2)CC1	30.5%
COc1ccc(N(c2ccc(C)cc2)c2ccc(C(=O)O)s2)cc1	2.836%
CCN(CC)S(=O)(=O)N1CCCC1c1nnc2n1CCN(C)CC2 (stereo unspecified)	42.64%
CO[C@H]1CCN(c2nnc(C)s2)C[C@@H]1Cc1ccccc1.O=C(O)C(F)(F)F	35.25%
Cl.O=C(NCCn1nc(C2CCNC2)c2cccnc21)c1ccccn1 (stereo unspecified)	-9.907%
CCCS(=O)(=O)N1CCC(NC(=O)c2cc(CC)c(C)s2)CC1	-14.58%
O=C(Nc1ccccn1)C1CCN(C(=O)COc2ccccc2F)C1 (stereo unspecified)	-42.88%
CC1(C(N)=O)CN(S(=O)(=O)c2cccc(F)c2)CCO1 (stereo unspecified)	-8.727%
Cc1csc(N2CCN(Cc3cccnc3)CC2C)n1 (stereo unspecified)	17.54%
NC(=O)C1CCN(C(=O)CCSCc2ccc(Cl)c(Cl)c2)CC1	42.57%
COc1c(Br)cccc1CCNC(=O)c1ccon1	37.39%
O=C(NCc1cccnc1)[C@H]1C[C@@H]2CCN(c3ccncn3)C[C@H]2O1.O=C(O)C(F)(F)F.O=C(O)C(F)(F)F	15.26%
CC(c1nc(C(C)(C)C)no1)N1CCN(C(=O)CN2CCOCC2)CC1 (stereo unspecified)	8.353%
CN(C)c1ccc(C(=O)N2CCCC2c2cnn(C)c2)cn1 (stereo unspecified)	5.002%
Cc1cc(F)ccc1N1CCCC(Nc2nccn3cnnc23)C1=O (stereo unspecified)	-2.577%
COc1cccc(CNCc2ccc(F)cc2Cl)c1O	52.17%
CCC(Nc1nc(C(C)C)nc2c1cnn2C)c1ccc(O)cc1 (stereo unspecified)	1.347%

Compound	Percent Effect
Cc1cc(-c2cnc(N3CCCCCC3)nc2-c2cccnc2C)on1	62.64%
COc1ccc(OC)c(C2CCN(Cc3nc(C)n4ccccc34)C2)c1 (stereo unspecified)	51.45%
CCn1ccnc1CN(C)C(C(=O)O)c1ccc(C(C)(C)C#N)cc1 (stereo unspecified)	-8.491%
Cn1ccnc1CN1CCCN(C(=O)c2cccc(CC#N)c2)CC1	-5.317%
Cn1cc(Br)c(C(=O)NCCn2cc(Br)cn2)n1	8.473%
CC(=O)N1CCC(Cc2cnc(Nc3cc(C)on3)cn2)CC1	-2.54%
COc1ccc(NC(=O)CNc2cccc3c2CCCC3)c(OC)c1	76.54%
CC(C)c1nnc(NC(=O)N(C)Cc2ccncc2)s1	-15.27%
CC(C)Cc1cc(NC(=O)c2n[nH]c3ccccc23)n(C)n1	15.6%
COc1ccc(CC(=O)Nc2c(C)nc(N3CCOCC3)nc2C)cc1	3.579%
CC(C)CN1C(=O)CC(N2CCN(c3ccc(F)cc3)CC2)C1=O (stereo unspecified)	12.43%
c1ccc(CCCN2CCCN(c3ncnc4[nH]ccc34)CC2)cc1	3.591%
CNc1cccc(C2CN(C(=O)c3c[nH]cn3)CCO2)n1 (stereo unspecified)	6.6%
CC(C)c1nnc(CN(C)C(c2ccccc2)c2ccc(F)cc2)o1 (stereo unspecified)	32.65%
Cc1nnc(N2CC[C@H](OCC3CC3)[C@@H](Cc3ccccc3)C2)s1.O=C(O)C(F)(F)F	73.55%
O=C1NCC2(CCCN(C(=O)CCn3cnc4ccccc43)CC2)O1 (stereo unspecified)	-0.9742%
CCCNC(=O)Nc1ccc2c(c1)N(S(=O)(=O)CC)CC2	11.66%
CC(=O)N1CCCC1CCc1ccnc(-c2cncnc2)c1 (stereo unspecified)	56.86%
Cc1oc(-c2ccsc2)nc1CC(=O)NCC(C)(C)CN(C)C	3.653%
Cc1csc2c(C3CCN(CCOc4ccccc4F)CC3)nc(C)n12	-14.57%
O=C(NCC1CC1)Nc1cnc2cc(Cl)ccc2c1O	-6.744%
O=C(c1cc(C2CC2)on1)N1CCC(Oc2ncccc2Br)CC1	83.65%
O=S(=O)(c1ccc(F)cc1F)N1CCCCC1c1nnc2n1CCCC2 (stereo unspecified)	10.12%
O=C(Nc1cccnc1-n1cc(Br)cn1)C1CCCC1	-1.816%
CC(=O)N1CCCN(C(=O)c2cnn(-c3ccccc3Cl)c2)CC1	-28.49%
CC[C@H](N)C(=O)Nc1nn(CC(F)(F)F)c2cc(OC(C)C)ccc12	15.83%

Compound	Percent Effect
CN1CCC(Cc2cc(N(C)C)ncn2)C1 (stereo unspecified)	2.45%
COc1cccc(CN(C)C(=O)CCC(=O)c2ccccc2)c1OC	8.094%
COC[C@@]12CCO[C@@H]1CCN(C(=O)Cc1ccccc1C)C2	7.914%
c1cc(N2CCCCC2)ccc1-c1noc(CN2CCOCC2)n1	5.485%
CCOC1CC2(CCN(c3cnccn3)CC2)c2ccccc21 (stereo unspecified)	32.32%
Cc1cc(-c2cnc(NC3CC3)nc2-c2ccoc2C)on1	6.588%
Nc1nc2c(s1)C(c1c(F)cccc1Cl)CC(=O)N2 (stereo unspecified)	103.5%
Cc1noc(C)c1CNCc1nn(-c2ccccc2)c2c1CCC2	-25.17%
COc1ccc(C)cc1NC(=O)Nc1cnc(O)nc1O	28.36%
Cc1cc(C)cc(CN2CCN(C(=O)CCc3n[nH]c(C)n3)CC2=O)c1	-36%
COc1ccc(NC2CCCN(Cc3cnc(N(C)C)s3)C2)cc1 (stereo unspecified)	47.8%
CCCc1cc(=O)n(CC(=O)NC(C)C)c(-n2nc(C)cc2C)n1	19.53%
CCC(C)N(C)C(=O)Nc1ccc(N2CCSCC2)cc1C (stereo unspecified)	109%
CN1CCCN(CC(CC(=O)Nc2ccc(Cl)cc2)C(=O)O)CC1 (stereo unspecified)	27.51%
Cc1noc(C(C)N2CCc3[nH]c4ccc(Cl)cc4c3C2)n1 (stereo unspecified)	63.72%
COc1ccc(CN2C[C@@H]3CC[C@H](C2)N(S(C)(=O)=O)C3)cc1	-9.044%
Cl.O=C(CCN1CCCCC1)Nc1c2c(cc3c1CCC3)CCC2	-6.194%
Cc1cccc(NC(=O)C2CC(=O)n3cnnc3S2)c1 (stereo unspecified)	107.8%
Br.O=C(CN(C1=NCCCC1)c1ccccc1)c1ccc2c(c1)OCCO2	22.49%
CCC(O)c1nc2c([nH]1)CC(C)(C)CNC2=O (stereo unspecified)	-22.87%
CCn1ncc(CN2CCC(c3ncc(Cl)cc3S(C)(=O)=O)CC2)c1C	50.49%
CN(C)c1ncc(CN2CCC(O)(c3ccccc3F)CC2)cn1.O=C(O)CC(O)(CC(=O)O)C(=O)O	6.266%
CN(C(=O)Cc1cccs1)C1CCN(c2ccccn2)CC1	-44.78%

Source: ChEMBL document CHEMBL3988442, “University of Dundee, Small-Polar-MMV Screening Library” (2021)
